# In PubChem BioAssay AID1508600 (Functional Genomics Laboratory (NCATS/FGL), 2020):
# Among all 53,000 sequences or so, about 3,700 (7%) were called active. The full list was thinned out, with actives kept by preference. A number with no mark means an inactive call.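 The calls were made as follows: active = gene knockdowns whose robust z-score for IL-1 alpha signal is at least 2 or at most -2, so actives lie on both sides; inactive = the rest.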
# Assay: Components of the Cytosolic LPS Sensing Pathway: Gene Identification via Genome-wide siRNA Screen;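 also: robust z of the log signal after scaling to non-targeting control siRNA wells of the plate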
# Settings: RAW264.7 macrophages, IL-1a HTRF, actives lie on both sides, screened at 100 nM (by protocol), cells primed 5 h with Pam3CSK4 first
# Outline: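 IL-1a HTRF of supernatants after 24 hour LipidA transfection of Pam3CSK4-primed (5 hours) RAW264.7 cells, 48h post-siRNA transfection (100 nM). Scores: percent of plate negative-control median, then log-based robust z-score.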
row,Sequence,z-score
1,GCUGUAUGGGAAGGGUUACTT against Tsen2,0.829
2,CCAGGAUUGAUUUAGAAAATT against BC107364,1.29
3,CGCAGUGGACUCAUCUUGATT against Sestd1,-0.65
4,GGAUGCCUGAGUGCUACAUTT against Lsm4,-0.837
5,GGAAGUUCCACGUUAUUGUTT against Eif2b2,-1.3
6,GCUGAUGUAAGUAUUCUAGTT against Pdcl,0.1
7,GUAGUUAGGAACUCUUGCUTT against Thnsl2,-0.086
8,GGACACAGACAUCCUCUUGTT against Sult5a1,1.04
9,GCUAAUAACUGUUCACAUATT against Magi1,1.97
10,GGAAAAAGCCAAUUAUGUCTT against Fbxl2,-0.954
11,CCUUCUAAACACUUGACUUTT against Ugt2b5,0.106
12,GCACUAAAUCCUUUGAUAUTT against Olfr307,1.08
13,GGAAAAAAAAGUCUUCCUATT against Ttll6,-0.0777
14,GGGCAACUGUACGUACCAUTT against Cd93,0.0137
15,GGUCAACUCUAAGAUGCUGTT against 9930012K11Rik,1.35
16,GCUUUUAGGCCUCCAAAAGTT against Lmnb2,1.15
17,GCUACCUUCAGACAAGCACTT against Prss32,-0.877
18,CCGAUUGAAAUAUGAAUCCTT against Cuedc1,1.22
19,GGAGUGAGACAAGUGUAUGTT against Sprr1a,-0.0345
20,GGGUUGCUUCAACUUUUAGTT against Mpp1,-0.346
21,GGCUUUUCAGACCAAGCUUTT against 3830406C13Rik,0.322
22,GGCAAAUAUUUCCAAGUACTT against Cpq,-1.57

row,Sequence,z-score
1,GCAACAUGUAGGCAACAUCTT against Tmx2,-0.179
2,CGUCCAAGCAUAUAUGAAATT against Slfn8,1.36
3,GGAAGACUAGGAGAGACGGTT against Pqlc3,-0.739
4,GGCUUUUCGUUGUAAAUCATT against 9930111J21Rik2,0.735
5,GGAGUUGGAUAUUCUAAAATT against B3gntl1,-0.64
6,GGAAACAACAACAAAUACATT against C1ql3,1.52
7,GGAAUAAGGCGAGUUGGAATT against Serbp1,0.493
8,GGUGGCAGACUGUGUUUAUTT against B3gnt8,-2.08 (active)
9,CGGGAACAUAUCAGACUAATT against Mcm3ap,-0.844
10,CCCAAGAAGUUUUAUUCUGTT against Zbbx,-0.221
11,CGUUCUCUUGAAAUAAGCCTT against Pogk,-0.147
12,GGAUACAGAAGGUUUUCUUTT against Abcd4,-0.137
13,GGAUGGAGCUACUGAAAUUTT against Dera,0.39
14,GGCUCACGCUCGUUACCUATT against Nwd1,-1.86
15,CCAUCAGUAUUCACAACAATT against Usp42,-3.12 (active)
16,GGACUCUGAUCUGGAGUAGTT against Slc51a,-0.397
17,GGAAGGAUAUUGGUUACCATT against Zmynd11,-2.28 (active)
18,GCUAACCAGUCAGUUGAUCTT against Mocs1,-0.086
19,GGCCCAUUUUGGUGUGCAUTT against Hyal3,-2 (active)
20,CCAUGUGACAAAGCCUACCTT against Fam131b,0.845
21,GGAGAAAUGUCAGUGCGAUTT against Mlc1,0.431
22,GGAAUACAUCGAGUAUCUCTT against Xab2,-1.43

row,Sequence,z-score
1,UCACAACUGUCUGUUCUCATT against Klk1b3,-1.19
2,GUCCCACACUGAUAAGAUUTT against Lcorl,-0.602
3,GGUUUAUGAGCUCUACGCCTT against Tmem11,-0.843
4,GCAUGCUUUCUGAAUACAATT against Cdk8,2.17 (active)
5,CCACAACUAUGAGUCUAUUTT against Ech1,2.05 (active)
6,GGAUGACCAUGAAAGCUGUTT against Vps13b,1.87
7,GGCAUUUACUACUUCAUAGTT against Nfam1,0.738
8,GGAAAGCAGACAUCGACCUTT against Rps18,-0.848
9,CCCUGCUAAAAUCGACCUGTT against Plekha8,-0.912
10,GGAGAGAAUGGACCAUCUCTT against Rnase10,-1.16
11,GGUGCCGCACACAAACAAUTT against Hipk2,-2.02 (active)
12,GGCCACAGGAAGUCAGUUATT against Gsk3b,-1.23
13,GGAUAACCCUAAGUUUAUGTT against Clu,0.753
14,GGUAAAAUUGUCCAAGGAATT against Clec2i,-0.109
15,GGACCUAAAGAAUUCAUCGTT against Unc79,0.109
16,CCCUGAUGACAGAAGAAUCTT against Tyms,-0.802
17,GGGUUAUCCGUAUGUUUUCTT against Olfr557,0.964
18,GGAAUUGUUAAUUGUGGGATT against Stau2,-2.25 (active)
19,GGGAAAAUAUCAGCUCAAUTT against D930048N14Rik,-2.63 (active)
20,GGAAUUUGCUGCCCUCCUATT against Smad3,-0.206
21,GGAAAUAUGGCAAGAAUUUTT against Rgs7,0.781
22,GCCAAUCUCUGCUAGAUACTT against Slc46a1,0.447

row,Sequence,z-score
1,CGCAGGUAUACAGGACUGCTT against Rhox8,2.33 (active)
2,GGUCCUACAGGAGAAGAUCTT against Tekt2,-2.09 (active)
3,CCUCGAAACUCAUUUCCAGTT against Prkch,-0.603
4,GGCAUGGAAUGAGCUUUUCTT against Nr2e3,3.83 (active)
5,GGCAGUAAGAACUACUAAATT against Ric1,2.65 (active)
6,GCACUUCCGACUUUUUCACTT against Mettl24,-1.69
7,GCUCGUGUCAGAACCGAUGTT against Rwdd3,2.39 (active)
8,GCUCAAUAGCUCAAAGUUUTT against Chsy3,-0.197
9,GGCUUCAGUGAUGAAUGAATT against Tor1aip1,-0.594
10,GGUGAUUGACAGAUUCUGATT against Nr4a1,-0.613
11,GCUACAGGAUUUAUACAUGTT against Dhx29,0.865
12,GCUCCUUGCUUGAUUCUACTT against BC107364,0.649
13,GGCAACAUUGAACAUGCCUTT against Stambp,-1.76
14,GGAUGCAGAAGAUUUUGUGTT against Ptprcap,-0.704
15,GGAUUCGGACUUCAUAAUCTT against Dpp10,0.256
16,GGUGUCAGGAUUUUAUAACTT against Etfbkmt,-0.182
17,GCUACAGAUUAGGGACAUATT against Pcdhb2,4.53 (active)
18,GGUGAUACCAUCACUUUGATT against Mark2,0.173
19,GGUAAAUUACUCUGAUCAATT against Gpr61,-0.593
20,GGAGAUCGAUGGAGACUUCTT against Sftpa1,-0.773
21,GGCCAAGUUCAACAUUCCATT against Lilrb4a,0.539
22,CACGACCUAGGUGUGACCATT against Arrdc2,-2.31 (active)

row,Sequence,z-score
1,CCACAUGAGUGGACCUACGTT against Arid3c,-1.33
2,GGAGAUCACUAUGUUCUGATT against Ivd,1.46
3,GAUGAAGAGGCAGGCCAAGTT against Nkx2-4,2.63 (active)
4,CCAGUUGUCUAGACCUGCATT against Ptbp1,-0.301
5,GGGUGAAUUCUGUCUAUGUTT against Far1,0.0586
6,CCAAGUUUUCAAAACAAACTT against Aqp3,-0.0587
7,CCAGCUUUUACCUAAUACCTT against Ggt1,0.0683
8,GGACCAUCAGAGGAGAACUTT against Cuedc2,-2.09 (active)
9,GGUGCAUGAAGAGUUAAAATT against Jade1,1.5
10,GGCAGGUUUAACUUUAAUGTT against Cacna1e,3.59 (active)
11,GAGUGUGCAUUUUGUUAGUTT against Olfr136,0.763
12,GGAAGCUGUGGAGAAACUATT against Acox2,2.22 (active)
13,GGCUAACUCCUUAAAACCUTT against Aldh18a1,-0.372
14,GGAAGCUUACAUUGUGAAGTT against Unc5c,-0.735
15,GCUAUCACUUUUCAUUAGATT against G0s2,-0.902
16,GCAGAUAAGAGUUCAAAUCTT against Oxa1l,-0.499
17,GGCAACCAUUAAAUGUUUATT against Trim59,-0.54
18,GGGACCUCCAUCGUAUUUGTT against Slc29a4,0.71
19,GGUCUGCUCAAUGCUAUCATT against Olfr918,-1.47
